From PubChem BioAssay AID1159580 (chemical genetic matrix, 2015)
Screen size: about 5,500 compounds; about 2,000 (36%) were called active. Inconclusive results (about 18%) are left out. Rule as the data show it: active = normalized growth mostly below about 0.91 (no sharp cut-off); inconclusive = no clear call, values can overlap the other calls; inactive = mostly above about 0.92. Some of the results follow.

Test: chemical genetic growth profiling, strain panel (AID 1159580);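 also: tested at 20 µM; growth read once vehicle control cultures reached saturation at 30 °C; 1 = growth at the plate median or of vehicle wells; lower values mean less growth of the strain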
Conditions: growth OD

Measured: normalized growth

O=c1c(O)cc([C@H]2Oc3cc(O)cc(O)c3C[C@H]2O)cc2c([C@H]3Oc4cc(O)cc(O)c4C[C@H]3O)cc(O)c(O)c12
inactive: S. cerevisiae deletion strains, locus YJR066W, strain TOR1, active compounds read low 0.921 | S. cerevisiae deletion strains, locus YKL009W, strain mrt4, active compounds read low 1.09 | S. cerevisiae deletion strains, locus YKL068W, active compounds read low 1.01 | S. cerevisiae deletion strains, locus YKL160W, strain elf1, active compounds read low 1.01 | S. cerevisiae deletion strains, locus YKL190W, strain CNB1, active compounds read low 1.02 | S. cerevisiae deletion strains, locus YKR001C, strain vps1, active compounds read low 1.02 | S. cerevisiae deletion strains, locus YKR026C, strain gcn3, active compounds read low 0.987 | S. cerevisiae deletion strains, locus YKR091W, strain srl3, active compounds read low 1.03 | S. cerevisiae deletion strains, locus YLL001W, strain dnm1, active compounds read low 1.03 | S. cerevisiae deletion strains, locus YLL026W, active compounds read low 1.04 | S. cerevisiae deletion strains, locus YLL041C, strain sdh2, active compounds read low 1.03 | S. cerevisiae deletion strains, locus YLR027C, strain aat2, active compounds read low 1.02 | S. cerevisiae deletion strains, locus YLR039C, strain RIC1, active compounds read low 1.15 | S. cerevisiae deletion strains, locus YLR058C, strain SHM2, active compounds read low 1 | S. cerevisiae deletion strains, locus YLR102C, strain apc9, active compounds read low 1.02 | S. cerevisiae deletion strains, locus YLR113W, strain HOG1, active compounds read low 1.03 | S. cerevisiae deletion strains, locus YLR221C, strain rsa3, active compounds read low 1.03 | S. cerevisiae deletion strains, locus YLR258W, strain gsy2, active compounds read low 1.02 | S. cerevisiae deletion strains, locus YLR262C, strain YPT6 (second series), active compounds read low 1.06 | S. cerevisiae deletion strains, locus YLR262C, strain YPT6, active compounds read low 1.19 | S. cerevisiae deletion strains, locus YLR268W, strain sec22, active compounds read low 1.03 | S. cerevisiae deletion strains, locus YLR320W, strain mms22, active compounds read low 1.07 | S. cerevisiae deletion strains, locus YLR342W, strain FKS1 (second series), active compounds read low 1.01 | S. cerevisiae deletion strains, locus YLR342W, strain FKS1, active compounds read low 1.01 | S. cerevisiae deletion strains, locus YLR357W, strain rsc2, active compounds read low 0.989 | S. cerevisiae deletion strains, locus YLR370C, strain arc18, active compounds read low 1.01 | S. cerevisiae deletion strains, locus YLR371W, strain rom2, active compounds read low 0.977 | S. cerevisiae deletion strains, locus YLR384C, strain iki3, active compounds read low 1.03 | S. cerevisiae deletion strains, locus YLR418C, strain cdc73, active compounds read low 1.03 | S. cerevisiae deletion strains, locus YML016C, strain PPZ1, active compounds read low 1 | S. cerevisiae deletion strains, locus YML032C, strain rad52, active compounds read low 1.02 | S. cerevisiae deletion strains, locus YML120C, strain ndi1, active compounds read low 1.03 | S. cerevisiae deletion strains, locus YML124C, strain tub3, active compounds read low 1.02 | S. cerevisiae deletion strains, locus YMR058W, strain fet3, active compounds read low 0.955 | S. cerevisiae deletion strains, locus YMR078C, strain ctf18, active compounds read low 1.02 | S. cerevisiae deletion strains, locus YMR125W, strain sto1, active compounds read low 1.03 | S. cerevisiae deletion strains, locus YMR129W, active compounds read low 1.04 | S. cerevisiae deletion strains, locus YMR205C, strain PFK2, active compounds read low 1.09 | S. cerevisiae deletion strains, locus YMR223W, strain ubp8, active compounds read low 1 | S. cerevisiae deletion strains, locus YMR231W, strain pep5, active compounds read low 1.02 | S. cerevisiae deletion strains, locus YMR263W, strain SAP30, active compounds read low 1.03 | S. cerevisiae deletion strains, locus YMR307W, strain GAS1, active compounds read low 0.915 | S. cerevisiae deletion strains, locus YNL067W, strain RPL9B, active compounds read low 1.02 | S. cerevisiae deletion strains, locus YNL071W, strain lat1, active compounds read low 1.05 | S. cerevisiae deletion strains, locus YNL183C, strain NPR1, active compounds read low 0.95 | S. cerevisiae deletion strains, locus YNL209W, strain ssb2, active compounds read low 0.996 | S. cerevisiae deletion strains, locus YNL233W, strain BNI4, active compounds read low 1.04 | S. cerevisiae deletion strains, locus YNL248C, strain rpa49, active compounds read low 0.999 | S. cerevisiae deletion strains, locus YNL250W, strain rad50, active compounds read low 1.05 | S. cerevisiae deletion strains, locus YNL271C, strain bni1, active compounds read low 1 | S. cerevisiae deletion strains, locus YNL298W, strain CLA4, active compounds read low 1.02 | S. cerevisiae deletion strains, locus YNL307C, strain MCK1, active compounds read low 1.02 | S. cerevisiae deletion strains, locus YNL322C, strain KRE1 (second series), active compounds read low 1.07 | S. cerevisiae deletion strains, locus YNL322C, strain KRE1, active compounds read low 1.01 | S. cerevisiae deletion strains, locus YNR049C, strain mso1, active compounds read low 1.04 | S. cerevisiae deletion strains, locus YNR052C, strain pop2, active compounds read low 0.963 | S. cerevisiae deletion strains, locus YOL006C, strain TOP1, active compounds read low 1.03 | S. cerevisiae deletion strains, locus YOL012C, strain htz1 1.21 | S. cerevisiae deletion strains, locus YOL147C, strain pex11, active compounds read low 1.01 | S. cerevisiae deletion strains, locus YOR001W, strain rrp6, active compounds read low 1.03 | S. cerevisiae deletion strains, locus YOR061W, strain CKA2, active compounds read low 1.02 | S. cerevisiae deletion strains, locus YOR069W, strain VPS5, active compounds read low 1 | S. cerevisiae deletion strains, locus YOR070C, strain gyp1, active compounds read low 1.01 | S. cerevisiae deletion strains, locus YOR080W, strain dia2, active compounds read low 1.06 | S. cerevisiae deletion strains, locus YOR083W, strain WHI5, active compounds read low 1.01 | S. cerevisiae deletion strains, locus YOR106W, strain vam3, active compounds read low 1.04 | S. cerevisiae deletion strains, locus YOR136W, strain idh2, active compounds read low 1.02 | S. cerevisiae deletion strains, locus YOR144C, strain elg1, active compounds read low 1.02 | S. cerevisiae deletion strains, locus YOR184W, strain ser1, active compounds read low 1.06 | S. cerevisiae deletion strains, locus YOR231W, strain MKK1, active compounds read low 1.01 | S. cerevisiae deletion strains, locus YOR265W, strain rbl2, active compounds read low 1.03 | S. cerevisiae deletion strains, locus YOR270C, strain vph1, active compounds read low 1.14 | S. cerevisiae deletion strains, locus YOR290C, strain snf2, active compounds read low 1.01 | S. cerevisiae deletion strains, locus YOR316C, strain cot1, active compounds read low 1.01 | S. cerevisiae deletion strains, locus YPL051W, strain arl3, active compounds read low 1.02 | S. cerevisiae deletion strains, locus YPL078C, strain atp4, active compounds read low 1.01 | S. cerevisiae deletion strains, locus YPL106C, strain sse1, active compounds read low 1 | S. cerevisiae deletion strains, locus YPL240C, strain hsp82, active compounds read low 1.04 | S. cerevisiae deletion strains, locus YPL256C, strain CLN2, active compounds read low 0.992 | S. cerevisiae deletion strains, locus YPR119W, strain clb2, active compounds read low 1.03 | S. cerevisiae deletion strains, locus YPR141C, strain kar3, active compounds read low 0.993 | S. cerevisiae deletion strains, locus YPR163C, strain tif3, active compounds read low 1.01 | S. cerevisiae deletion strains, locus YPR167C, strain met16, active compounds read low 1.02 | S. cerevisiae deletion strains, strain wtn01, active compounds read low 1.03 | S. cerevisiae strains, strain wild type, active compounds read low 0.998
